# Screening data as filed in PubChem.
# Dicer processing: human Dicer pre-microRNA cleavage inhibition; cat-ELCCA pre-miR-21 Dicer processing, chemiluminescence; stronger effect = higher value; z-score at 25 µM; 47,000 tested, 6% active; AID 1347074; in the data active means z-score above about 3, passing the limit was not always enough;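 further: higher signal means more uncleaved substrate so more Dicer inhibition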
# A number is an active result; n = inactive. The full list was thinned out, with hits kept by preference.
SMILES,Dicer processing
NC1CCN(c2ncc(C(F)(F)F)cc2Cl)CC1,n
Cc1ccc(OCc2nc(-c3ccccn3)no2)c(C)c1,n
COc1cc(CN(C)C)c(O)c(CN(C)C)c1,n
CSc1nc2cc(C)nn2c(-c2ccc(C(C)(C)C)cc2)c1C#N,n
CC(C)(C)NCC(O)Cn1c2ccccc2c2ccccc21 (stereo unspecified),n
c1cncc(-c2nc3ccccc3s2)c1,5.61
O=c1[nH]nc2c(-c3ccccc3)c(-c3ccccc3)c(-c3ccccc3)nn12,n
COc1ccc(-c2noc(COc3ccc(Br)cc3)n2)cc1,4.08
CCOC(=O)C1=C(C)NC2=C(C(=O)CC(c3ccccc3)C2)C1c1cccc(Br)c1 (stereo unspecified),5.4
Cc1cc(C)c2oc(-c3ccc(N)cc3)nc2c1,n
COc1ccc(OC2C(=O)N(Cc3ccc4c(c3)OCO4)C2c2cccs2)cc1 (stereo unspecified),n
Cc1nn(-c2ccccc2)c2c1C(c1ccc(Cl)cc1)C1=C(CC(C)(C)CC1=O)N2 (stereo unspecified),n
Cn1c(=O)c2c(O)c(C=Nc3c(Cl)cccc3Cl)c(=O)n(C)c2n(C)c1=O,n
O=C(NCc1sccc1COc1ccc(Cl)cc1)Nc1ccccc1F,4.5
Cc1cc2nc3c(c(C(F)(F)F)n2n1)CCc1ccccc1-3,n
CC1=C(C(=O)OCCOC(C)C)C(c2coc3ccccc3c2=O)C2=C(CC(C)(C)CC2=O)N1 (stereo unspecified),n
COc1cc(NC(=S)Nc2cc(C(F)(F)F)cc(C(F)(F)F)c2)c2ncccc2c1,n
O=C(CN1C(=O)c2cccc3cccc(c23)C1=O)N1CCOCC1,n
CCOC(=O)C1(C)C=C(Nc2ccc(OCC)cc2)C(=O)N1c1ccc(OCC)cc1 (stereo unspecified),3.2
CN(CCc1ccccn1)Cc1ccccn1,n
Cc1cc2oc(-c3ccccc3C(=O)O)cc(=O)c2cc1C,n
CC(C)c1ccc(NC(=S)N=C(N)N)cc1,n
Cc1nn(C(C)(C)C)c(NC(=O)c2ccc(Cl)cc2Cl)c1Br,3.32
O=C(NCc1ccc2c(c1)CCO2)c1csc2ccccc12,n
CC12N=NCC1C(=O)N(c1cccc(Cl)c1)C2=O (stereo unspecified),n
SMILES,Dicer processing
COc1ccc(N2C(=O)CCC2=O)cc1,n
Nc1nonc1-c1nc2ccccc2n1Cc1ccc(Cl)cc1,n
CC(C)NC(=O)Nc1n[nH]c(Nc2ccc(Cl)cc2)n1,12
Cc1sc2c(c1C)C(=O)/C(=C\Nc1ccc(Cl)cc1)S(=O)(=O)N2C,n
Cc1cc(-c2csc(=S)n2Nc2ccccc2)ccc1Cl,n
CN(C)S(=O)(=O)N(CC(=O)Nc1ccc2c(c1)OCO2)c1ccccc1,n
Cc1cc(C)c(Nc2n[nH]c(=S)s2)c(C)c1,n
Nc1ccc2nc(SCc3ccc(Cl)cc3)sc2c1,3.91
CCCN1CN=C(NS(=O)(=O)c2ccc(C)cc2)NC1,n
Nc1sc(-c2ccccc2)cc1-c1n[nH]c(=S)n1-c1ccc(F)cc1,n
COc1cccc(C(=O)/C=c2\[nH]c(=O)/c(=C\c3ccccc3)s2)c1,n
CCCCOc1ccccc1C1C(C(=O)OC(C)C)=C(C)NC2=C1C(=O)CCC2 (stereo unspecified),n
COc1ccc(OC)c(C2Nc3ccc4ncccc4c3C3=C2C(=O)CCC3)c1 (stereo unspecified),n
Cc1c(CCC(C)C)c(-n2ccnc2)n2c(nc3ccccc32)c1C#N,3.5
O=C(COc1ccccc1Br)c1ccc(O)cc1O,3.16
Nc1nc(-c2cccnc2)nn1C(=O)c1ccc(Cl)cc1,n
O=C1c2ccccc2S(=O)(=O)N1Cc1cccc2ccccc12,n
Cc1cc(Oc2ccc(=O)n(C)n2)nc(SCC(=O)Nc2ccc(Cl)cc2)n1,n
CN1C(=O)c2cccc3c(S(=O)(=O)NCCCCCC(=O)O)ccc1c23,n
S=c1[nH]nc(-c2cccnc2)n1-c1cccc(Cl)c1,n
Cc1cc(NS(=O)(=O)c2ccc(NC(=O)c3ccc4nccnc4c3)cc2)no1,n
CC(C)C(NC(=O)c1nccnc1C(=O)O)C(=O)O (stereo unspecified),n
Cc1c(CN2CCC(C(=O)c3ccc(F)cc3)CC2)sc2ccccc12,n
Cc1ccc(C(=O)C2C(=O)c3ccccc3C2=O)cc1,n
Cc1cc(C)nc(SCC(=O)c2ccc(O)cc2O)n1,n
SMILES,Dicer processing
CC(C)CNC(=O)Cn1cnc2c1c(=O)n(C)c(=O)n2C,n
Cc1cc(=S)nc(-c2ccccn2)[nH]1,6.9
CCn1c(/C=C/c2ccc3c(c2)OCO3)nc2ccccc2c1=O,5.12
N#C/C(=C\N(CCS(=O)(=O)c1ccc(Cl)cc1)Cc1cccs1)S(=O)(=O)c1cccs1,n
COc1ccc(C2Oc3ccccc3C3CC(c4cccnc4)=NN32)cc1 (stereo unspecified),n
COC(=O)C1=C(C)NC2=C(C(=O)CC(C)(C)C2)C1c1ccccn1 (stereo unspecified),n
Cc1ccc(Nc2nc(C)cc(C)c2C#N)cc1,n
c1ccc(-c2cn3ccsc3n2)cc1,n
Cc1cccn2cc(-c3ccc(F)cc3)cc12,4.42
COCCCn1c2c(c(=O)[nH]c1=O)C(c1ccc(OC)cc1)C1=C(N2)c2ccccc2C1=O (stereo unspecified),n
CC1CCCCN1C(=O)c1nn2c(c1Cl)NC(c1ccco1)CC2C(F)(F)F (stereo unspecified),n
COc1cccc(-n2cc(-c3ccc(F)cc3)nc2SCC(C)=O)c1,n
COCc1nnc(NC(=O)COc2ccc(Cl)cc2)s1,n
Nc1cccc(-c2nc3ccc(N)cc3[nH]2)c1,n
Cc1noc(-c2ccc(C(F)(F)F)cc2)c1C(=O)NN,n
CCCCc1nc(SCC(=O)NC2CCCCC2)n[nH]1,n
O=C1CCC(C(=O)O)C(Cc2ccccc2)C1 (stereo unspecified),n
Nc1sc(-c2ccccc2)cc1-c1n[nH]c(=S)n1Cc1ccccc1,n
CCc1cccc(CC)c1NC(=S)NN,3.1
O=C(OCCN=C1NS(=O)(=O)c2ccccc21)c1ccc(F)cc1,n
C=CCC(Nc1cccc(Cl)c1)c1ccco1 (stereo unspecified),n
COC(=O)C(O)(NC(=O)c1ccccc1)C(F)(F)F (stereo unspecified),n
CC1=C(C(=O)OCCOc2ccccc2)C(c2coc3ccccc3c2=O)C2=C(CC(C)(C)CC2=O)N1 (stereo unspecified),3.4
Cc1ccnc(Nc2nc(-c3ccc(O)c(O)c3)cs2)c1,3.9
CN(C)/C=N/c1ncc(-c2ccc(Br)s2)s1,n
SMILES,Dicer processing
C=CCn1c(SCC(N)=O)nc2c(c1=O)C1(CCCCC1)Cc1ccccc1-2,n
Cc1sc2c(c1C)C(=O)/C(=C\Nc1ncccn1)S(=O)(=O)N2C,n
Cc1cc(C)n2c(SCC(C)C)nnc2n1,n
CCSc1nnc2nc3c4ccccc4c4ccccc4c3nn12,n
CSC1=N/C(=C\c2ccc(Cl)cc2)C(=O)N1N(C)C,n
O=C(O)CSCC(=O)NCc1csc2ccc(Cl)cc12,n
CN(C)/C=N/c1nnc(SCc2c(F)cccc2Cl)s1,n
N#C/C(=C\Nc1ccc(Cl)cn1)S(=O)(=O)c1ccccc1,3.23
Fc1cccc(CSC2=NCN(C3CC3)CN2)c1,n
CSc1nc(-c2ccccc2)nc(Sc2ccc(Cl)cc2Cl)c1C#N,n
